Records with an inconclusive call do not appear. A number with no mark means an inactive call. Calls of active or inactive are those of the source. The call rests on the fitted dose curve.
Experiment: Cytotoxicity counterscreen for inhibitors of SARS-CoV-2 cell entry (AID 1645845); further: nearly all actives have a fitted effect of over 50% in size
Conditions: cell viability (SARS-CoV-2 entry assay cells); series mostly up to 57.1 µM; activity change, negative = cytotoxicity: at the top concentration
In short: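 HEK293-ACE2 cells (Expi293F stably expressing human ACE2) seeded overnight, then compound for 1 h plus 48 h at 37C. Viability as ATP content by luminescence; normalized to wells with cells and media-only wells.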
On the % scale 0 is the no-effect control and ±100 the full control effect.

Row | Compound | activity change, negative = cytotoxicity | outcome
1 | C#C[C@]1(OC(C)=O)CC[C@H]2[C@@H]3CCC4=CC(=O)CC[C@@H]4[C@H]3CC[C@@]21C | -26.9% | –
2 | CCCCCCCCCCCCCCCCCC(=O)OCCO | – | inactive
3 | CN[C@@H]1[C@@H](O)[C@@H](O[C@@H]2[C@@H](O)[C@H](OC3O[C@H](CN)[C@@H](O)[C@H](O)[C@H]3O)[C@@H](N)C[C@H]2NC(=O)[C@@H](O)CN)OC[C@]1(C)O (stereo not given in full) | -12.8% [at 27.1 µM] | –
4 | C=Cc1c(C)c2cc3nc(c(CC(=O)N[C@@H](CC(=O)O)C(=O)O)c4nc(cc5[nH]c(cc1[nH]2)c(C)c5CC)C(C)=C4C(=O)O)[C@@H](CCC(=O)O)[C@@H]3C | – | inactive
5 | CC(C)CCC[C@@H](C)[C@H]1CC[C@H]2[C@@H]3CC=C4C[C@@H](O)CC[C@]4(C)[C@@H]3CC[C@]12C | – | inactive [at 27.1 µM]

Reference: PubChem BioAssay (NCATS)
